Values joined by “and” are separate entries in the source; they are usually repeats but may differ in a detail not shown here. Equal values may be shown once. The panel holds about 79,000 compounds, 15% with a hit somewhere; the sample as a whole holds those more often. Where a structure was tested more than once in an assay, its records may differ in their call. Active and inactive are the calls of the source. Cut-off read from the data, not from the text of the source: active = growth inhibition above about 70%; inactive = the rest.

A short description of test [1]: NCI Yeast Anticancer Drug Screen. Data for the rad50 strain (AID 155).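 Note: 0% = growth of vehicle-only cultures of the same strain.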 The settings on record: S. cerevisiae rad50 strain growth inhibition, stronger effect = higher value. A digest of the protocol:
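Genetically altered yeast (DNA repair pathway); compound treatment; growth inhibition vs vehicle ctrl.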

Test [2] is described as follows: NCI Yeast Anticancer Drug Screen. Data for the mec2-1 strain (AID 157). The settings on record: S. cerevisiae mec2-1 strain, stronger effect = higher value. A digest of the protocol:
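Cells of the genetically defined mec2-1 yeast strain are incubated with test compound. Inhibition of growth is calculated against vehicle-treated controls.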

Test [3] in a line: NCI Yeast Anticancer Drug Screen. Data for the sgs1 mgt1 strain (AID 161).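 Note: 0% = growth of cultures given vehicle only.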 The settings on record: S. cerevisiae sgs1 mgt1 strain, stronger effect = higher value. A digest of the protocol: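 Inhibition of yeast growth, normalised to vehicle-treated controls, is reported for a strain bearing genetic alterations in DNA damage repair.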
Test [4] is described as follows: NCI Yeast Anticancer Drug Screen. Data for the cln2 rad14 strain (AID 165).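 Note: 0% = growth equal to vehicle treated cultures.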 The settings on record: S. cerevisiae cln2 rad14 strain, stronger effect = higher value. In a few lines:
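The screen exposed genetically defined yeast (cln2 rad14) to test compounds and scored growth inhibition relative to vehicle-treated controls.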

The nature of test [5]: NCI Yeast Anticancer Drug Screen. Data for the bub3 strain (AID 167). The settings on record: S. cerevisiae bub3 mutant strain, stronger effect = higher value. A digest of the protocol:
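Yeast carrying a defined mutation is treated with each compound, and growth is compared with that of vehicle-exposed cells to give inhibition.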

The nature of test [6]: NCI Yeast Anticancer Drug Screen. Data for the mlh1 rad18 strain (AID 175). As to conditions: S. cerevisiae mlh1 rad18 strain growth inhibition, stronger effect = higher value. A digest of the protocol:
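Compound-treated yeast growth, normalised to vehicle controls. Strain bears defined DNA repair mutations.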

The mark [7] stands for this setting: at 5.0 µM (retest, dose inferred, filed as 0.5).
Setting [8] is: at 50.0 µM (retest, dose inferred, filed as 5.0).

`C[C@H]1CCC/C=C/[C@@H]2C[C@H](O)C[C@H]2[C@H](O)/C=C/C(=O)O1`: the growth inhibition in test [1] (setting [7]) is 5% (inactive) and 15% (inactive); in test [1] (setting [8]), 98% (active) and 99% (active); in test [2] (setting [7]) it was 10% (inactive) and 26% (inactive); in test [2] (setting [8]) it was 99% (active) and 100% (active); in test [3] (setting [7]) it was 13% (inactive) and 21% (inactive); in test [3] (setting [8]) it was 99% (active). Moreover, the growth inhibition in test [3] (at 50.0 µM) is 90.3% (active) and 5.45% (inactive) and 90.8% (active); in test [4] (setting [7]) it was 7% (inactive) and 27% (inactive); in test [4] (setting [8]) it was 99% (active); in test [5] (setting [7]), 4% (inactive) and 31% (inactive); in test [5] (setting [8]), 97% (active) and 98% (active); in test [5] (at 50.0 µM), 90.8% (active) and 1.65% (inactive) and 90.9% (active). Moreover, the growth inhibition in test [6] (setting [7]) was 17% (inactive) and 42% (inactive); in test [6] (setting [8]) it was 99% (active); in test [6] (at 50.0 µM), 90.8% (active) and 13.7% (inactive) and 39% (inactive).
On to `NNc1n[nH]c(=S)n1N`, for which the growth inhibition in test [1] (at 50.0 µM) was 7.2% (inactive) and 1.8% (inactive) and 15.1% (inactive); in test [2] (at 50.0 µM), -5.4% (inactive) and 0.5% (inactive) and -6.15% (inactive); in test [3] (at 50.0 µM), 9.8% (inactive) and -4.35% (inactive) and 4.1% (inactive); in test [4] (at 50.0 µM) it was 8.7% (inactive) and 13% (inactive) and 5.85% (inactive); in test [5] (at 50.0 µM) it was 9.3% (inactive) and 17% (inactive) and 0.45% (inactive); in test [6] (at 50.0 µM), 17.6% (inactive) and -1.5% (inactive) and -1.65% (inactive).
Take `CC1CCC2(NC1)OC1CC3C4CC=C5CC(O)CCC5(C)C4CCC3(C)C1C2C` (stereo not given): the growth inhibition was 78% (active) and -4% (inactive) in test [1] (setting [7]); 98% (active) and 99% (active) in test [1] (setting [8]); 90.8% (active) and 98.2% (active) in test [1] (at 50.0 µM); 56% (inactive) and 13% (inactive) in test [2] (setting [7]); 99% (active) and 98% (active) in test [2] (setting [8]); 93% (active) and 99.3% (active) in test [2] (at 50.0 µM). Also, the growth inhibition in test [3] (setting [7]) was 92% (active) and -3% (inactive); in test [3] (setting [8]) it was 99% (active); in test [3] (at 50.0 µM), 91.8% (active) and 99% (active); in test [5] (setting [7]) it was 93% (active) and 39% (inactive); in test [5] (setting [8]), 99% (active); in test [5] (at 50.0 µM), 90.2% (active) and 99.1% (active). Besides, the growth inhibition in test [6] (setting [7]) is 77% (active) and 4% (inactive); in test [6] (setting [8]), 98% (active) and 99% (active); in test [6] (at 50.0 µM), 89% (active) and 98.8% (active).
As for `COc1cc2c(cc1OC)C13CCN4CC5=CCOC6CC(=O)N2C1C6C5CC43` (stereo not given) (tested in a mixture with another compound), the growth inhibition in test [1] (setting [7]) was -6% (inactive); in test [1] (setting [8]), -24% (inactive); in test [1] (at 50.0 µM), 7.15% (inactive) [middle of 6 runs]; in test [2] (setting [7]), -2% (inactive); in test [2] (setting [8]) it was 1% (inactive); in test [3] (setting [7]), -13% (inactive). For the same molecule, the growth inhibition was -8% (inactive) in test [3] (setting [8]); -3% (inactive) in test [4] (setting [7]); 2% (inactive) in test [4] (setting [8]); 0% (inactive) in test [5] (setting [7]); -2% (inactive) in test [5] (setting [8]); -1.4% (inactive) [middle of 6 runs] in test [5] (at 50.0 µM). The results for the growth inhibition in test [6] (setting [7]) and in test [6] (setting [8]) were -2% (inactive) and -4% (inactive), respectively.
Regarding `CCC1(O)C(=O)OCc2c1cc(C)[nH]c2=O` (stereo not given), the growth inhibition in test [1] (setting [7]) was -124% (inactive); in test [1] (setting [8]), -25% (inactive); in test [1] (at 50.0 µM) it was 0.75% (inactive); in test [2] (setting [7]), -42% (inactive); in test [2] (setting [8]) it was -45% (inactive); in test [2] (at 50.0 µM), 0.1% (inactive). The growth inhibition was -57% (inactive) in test [3] (setting [7]); -45% (inactive) in test [3] (setting [8]); -5.5% (inactive) in test [3] (at 50.0 µM); -75% (inactive) in test [5] (setting [7]); -56% (inactive) in test [5] (setting [8]); 4.45% (inactive) in test [5] (at 50.0 µM). Also, the growth inhibition in test [6] (setting [7]) was -157% (inactive); in test [6] (setting [8]) it was -85% (inactive); in test [6] (at 50.0 µM), 4.95% (inactive).
Regarding `CC(Br)c1ccccc1` (stereo not given), the growth inhibition in test [2] (setting [7]) is 1% (inactive); in test [2] (setting [8]) it was 10% (inactive); in test [2] (at 50.0 µM), 26.6% (inactive); in test [3] (setting [7]), 2% (inactive); in test [3] (setting [8]), 14% (inactive); in test [3] (at 50.0 µM) it was 40.6% (inactive). Further, the growth inhibition is 3% (inactive) in test [4] (setting [7]); 7% (inactive) in test [4] (setting [8]); -2.05% (inactive) in test [4] (at 50.0 µM); 6% (inactive) in test [5] (setting [7]); 42% (inactive) in test [5] (setting [8]); 65.8% (inactive) in test [5] (at 50.0 µM). For the same molecule, the growth inhibition was 5% (inactive) in test [6] (setting [7]), 21% (inactive) in test [6] (setting [8]) and 79.6% (active) in test [6] (at 50.0 µM).
Regarding `Oc1c(Cl)c(Cl)c(Cl)c(Cl)c1Cl.[Cu+2]`, the growth inhibition was 23% (inactive) in test [1] (setting [7]); 98% (active) in test [1] (setting [8]); 88.5% (active) in test [1] (at 50.0 µM); 31% (inactive) in test [3] (setting [7]); 98% (active) in test [3] (setting [8]); 81% (active) in test [3] (at 50.0 µM). Also, the growth inhibition in test [4] (setting [7]) is 8% (inactive); in test [4] (setting [8]) it was 99% (active); in test [4] (at 50.0 µM) it was 92.8% (active); in test [5] (setting [7]), 11% (inactive); in test [5] (setting [8]) it was 97% (active); in test [5] (at 50.0 µM) it was 89.5% (active). For the same molecule, the growth inhibition in test [6] (setting [7]) is 15% (inactive); in test [6] (setting [8]), 96% (active); in test [6] (at 50.0 µM) it was 88.6% (active).
Turning to `Cc1ccc2c(c1)SP(=S)(c1ccccc1)N2` (stereo not given), the growth inhibition in test [1] (setting [7]) was 6% (inactive); in test [1] (setting [8]), 99% (active); in test [1] (at 50.0 µM), 99.2% (active); in test [2] (setting [7]), 4% (inactive); in test [2] (setting [8]) it was 99% (active); in test [2] (at 50.0 µM), 99.5% (active). Moreover, the growth inhibition in test [4] (setting [7]) was 15% (inactive); in test [4] (setting [8]), 97% (active); in test [4] (at 50.0 µM), 54.4% (inactive); in test [5] (setting [7]), 0% (inactive); in test [5] (setting [8]), 99% (active); in test [5] (at 50.0 µM), 98.8% (active). The growth inhibition in test [6] (setting [7]) is 3% (inactive); in test [6] (setting [8]) it was 99% (active); in test [6] (at 50.0 µM), 98% (active).
Take `c1ccc2c(c1)CCc1c-2[nH]c2ccccc12`: the growth inhibition in test [1] (setting [7]) was -67% (inactive); in test [1] (setting [8]), 79% (active); in test [1] (at 50.0 µM), 72.2% (active); in test [2] (setting [7]), -8% (inactive); in test [2] (setting [8]), 77% (active); in test [2] (at 50.0 µM) it was 36.4% (inactive). The growth inhibition in test [4] (setting [7]) is -60% (inactive); in test [4] (setting [8]), 65% (inactive); in test [4] (at 50.0 µM), 51.8% (inactive); in test [5] (setting [7]) it was -48% (inactive); in test [5] (setting [8]), 87% (active); in test [5] (at 50.0 µM) it was 89.8% (active). Also, the growth inhibition in test [6] (setting [7]) was -43% (inactive); in test [6] (setting [8]), 83% (active); in test [6] (at 50.0 µM), 83.2% (active).
